Among the test systems are NCI/ADR-RES ovarian; T-47D breast; BT-549 breast; MDA-MB-435 melanoma; SW-620 colon; MCF7 breast; HCT-116 colon; HCC-2998 colon; KM12 colon.
Holding throughout (assay): NCI-60 one-dose screen, 48 h (100 = growth as untreated, 0 = no growth, -100 = all killed)
Holding throughout (settings): 10 µM unless noted

Molecules are shown by their SMILES. Compounds without any hit were thinned out: in the full panel of roughly 83,000, 20% have a hit.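 Growth was measured after 48 h exposure to one concentration of compound in 96-well plates. Values under 10 count as active.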 Unmarked numbers belong to inactive results. Activity calls are given as the source filed them.

On to `OCCCCCNC1CCCCC1`, for which the growth is 103% with NCI/ADR-RES ovarian; 95.4% with T-47D breast; 105% in the test with BT-549 breast; 104% with MDA-MB-435 melanoma; 107% in the test with SW-620 colon; 103% in the test on MCF7 breast. The growth is 94.7% in the test with HCT-116 colon, 104% with HCC-2998 colon and 111% in the test with KM12 colon.
Take `CC[C@H](C)[C@H](NC(=O)c1nccn1C)C(=O)N(C)[C@H](C[C@@H](OC(C)=O)c1nc(C(=O)N[C@@H](Cc2ccccc2)C[C@H](C)C(=O)OC)cs1)C(C)C`: the growth with NCI/ADR-RES ovarian is 16.5%; in the test with T-47D breast, 47.9%; in the test on BT-549 breast, 0.0991% (active); in the test with MDA-MB-435 melanoma, -48% (active); in the test with SW-620 colon it was 26.1%; in the test on MCF7 breast, 17.5%. The results for the growth with HCT-116 colon, with HCC-2998 colon and in the test on KM12 colon were 3.27% (active), 31.5% and 11.1%, respectively.
Turning to `O=Cc1cn(Cc2ccc(Cl)cc2)c2ccccc12`, the growth in the test with NCI/ADR-RES ovarian is 90.6%; in the test with T-47D breast it was 24.4%; in the test with BT-549 breast it was 92.7%; with MDA-MB-435 melanoma, 104%; in the test with SW-620 colon, 68.1%; in the test with MCF7 breast, 55.5%. Moreover, the growth was 63.2% with HCT-116 colon, 98% in the test with HCC-2998 colon and 109% with KM12 colon.
As to `O=C1C=C(N2C3C4CCC(C4)C32)C(=O)C=C1c1ccccc1` (stereo unspecified), the growth in the test with NCI/ADR-RES ovarian is 99.4%; in the test on T-47D breast, 6.64% (active); with BT-549 breast, 93.2%; in the test with MDA-MB-435 melanoma, 99.7%; with SW-620 colon it was 82.6%; in the test on MCF7 breast it was 62.4%. For the same compound, the growth in the test on HCT-116 colon was 85%; in the test on HCC-2998 colon it was 115%; in the test on KM12 colon, 102%.
For the compound `C[N+]12CN3CN(CN(C3)C1)C2`, the growth was 97.9% in the test with NCI/ADR-RES ovarian; 93% in the test on T-47D breast; 113% with BT-549 breast; 101% with MDA-MB-435 melanoma; 96.7% in the test with SW-620 colon; 97.3% in the test with MCF7 breast. The figures for the growth with HCT-116 colon, in the test on HCC-2998 colon and in the test with KM12 colon were 92.8%, 99.3% and 111%, respectively.
For the compound `CC(=O)[O][Hg][O]C(C)=O`, the growth with NCI/ADR-RES ovarian is 108%; in the test with T-47D breast it was 52.9%; in the test with BT-549 breast, 103%; in the test on MDA-MB-435 melanoma, 85.7%; with SW-620 colon it was 85.6%; with MCF7 breast it was 55.9%. In addition, the growth in the test with HCT-116 colon was 95.7%; with HCC-2998 colon, 120%; in the test with KM12 colon, 87.5%.
With `[Au+].[N-]=C=O.c1ccc(CN2[CH-]N(Cc3ccccc3)C(c3ccccc3)=C2c2ccccc2)cc1`, the growth was 109% with NCI/ADR-RES ovarian; 52.4% with T-47D breast; 89.8% in the test on BT-549 breast; 101% in the test on MDA-MB-435 melanoma; 89.6% in the test with SW-620 colon; 46.1% with MCF7 breast. The growth is 67.6% in the test on HCT-116 colon, 79.9% with HCC-2998 colon and 90.4% in the test with KM12 colon.
As for `CCOP(=O)(Cc1ccc(C#N)cc1)OCC`, the growth with NCI/ADR-RES ovarian is 108%; in the test with T-47D breast, 101%; in the test on BT-549 breast, 109%; in the test with MDA-MB-435 melanoma it was 114%; with SW-620 colon, 99.9%; in the test on MCF7 breast, 88.6%. Also, the values for the growth in the test on HCT-116 colon, with HCC-2998 colon and in the test on KM12 colon were 84.5%, 110% and 107%, respectively.
For `COc1ccc(/C=C\c2cc(OC)c(OC)c(OC)c2)cc1OCC(=O)Nc1nc2ccc(C(F)(F)F)cc2s1`, the growth in the test with NCI/ADR-RES ovarian was -11.8% (active); in the test on T-47D breast, 37.7%; with BT-549 breast, 43.1%; in the test with MDA-MB-435 melanoma, -34.9% (active); in the test on SW-620 colon, 28.3%; with MCF7 breast, 15.1%. For the same compound, the growth was 13.8% with HCT-116 colon, 64.7% in the test on HCC-2998 colon and 17.9% in the test with KM12 colon.
As for `O=C(O)c1c(Cl)n(Cc2ccc(O)cc2)c2ccc(O)cc12`, the growth is 118% in the test with NCI/ADR-RES ovarian; 118% in the test on T-47D breast; 99.4% in the test on BT-549 breast; 87% with MDA-MB-435 melanoma; 101% in the test with SW-620 colon; 101% in the test on MCF7 breast. Besides, the growth was 95% in the test with HCT-116 colon, 119% with HCC-2998 colon and 107% in the test with KM12 colon.
With `COC(=O)[C@@H](C[C@H](Cc1ccccc1)NC(=O)c1csc([C@@H](C[C@H](C(C)C)N(C)C(=O)[C@@H](NC(=O)[C@H]2CCCCN2C)C(C)C)OC(C)=O)n1)NC(=O)OCc1ccccc1`, the growth is 13.9% [9.5 µM] with NCI/ADR-RES ovarian; 78.8% [9.5 µM] in the test on T-47D breast; -28% [9.5 µM] (active) in the test with BT-549 breast; -36% [9.5 µM] (active) with MDA-MB-435 melanoma; 26.1% [9.5 µM] with SW-620 colon; 27.8% [9.5 µM] with MCF7 breast. The results for the growth in the test on HCT-116 colon, with HCC-2998 colon and with KM12 colon were 1.64% [9.5 µM] (active), 19.5% [9.5 µM] and 1.08% [9.5 µM] (active), respectively.
In the case of `CC1=C(CCCNS(C)(=O)=O)C2=C(C)C3(CC3)[C@@](C)(O)C(=O)C2=C1`, the growth is -5.49% (active) in the test on NCI/ADR-RES ovarian; -11.2% (active) in the test on T-47D breast; -31% (active) with BT-549 breast; 11.7% with MDA-MB-435 melanoma; 83.3% in the test with SW-620 colon; 20.7% in the test with MCF7 breast. Moreover, the growth with HCT-116 colon was 1.02% (active); in the test on HCC-2998 colon, -43.3% (active); in the test on KM12 colon, 62.4%.
Turning to `O=C(Nc1ccc(Br)cc1)c1cc(Br)cc(Br)c1O`, the growth is -6.08% (active) in the test on NCI/ADR-RES ovarian; -2.63% (active) in the test with T-47D breast; -28% (active) in the test with BT-549 breast; 1.23% (active) in the test on MDA-MB-435 melanoma; -15.7% (active) in the test on SW-620 colon; 8.07% (active) in the test with MCF7 breast. The growth in the test on HCT-116 colon is -13.9% (active); with HCC-2998 colon, 52.1%; in the test with KM12 colon, -44.2% (active).
As for `Fc1cccc(NCOOC2(OOCNc3cccc(F)c3)CCCCC2)c1`, the growth in the test on NCI/ADR-RES ovarian was 77.8%; in the test on T-47D breast, 86.8%; with BT-549 breast, 102%; in the test on MDA-MB-435 melanoma, 101%; in the test with SW-620 colon, 104%; with MCF7 breast, 88.8%. Moreover, the growth is 87.3% with HCT-116 colon, 105% in the test on HCC-2998 colon and 94.6% in the test with KM12 colon.

The values above are taken from PubChem BioAssay (NCI).
